Experimental data taken from PubChem BioAssay AID795 (NMMLSC, 2007).
Hit rate of the full screen: of about 24,000 compounds, about 130 (0.54%) were called active. The sample as a whole holds a higher share of actives than the screen did. A number with no mark means an inactive call.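 How the source made its calls: active means side scatter shift above 30%; inactive means the rest.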

Assay: activators of LNCaP prostate cell differentiation, primary screen, flow cytometry side scatter (AID 795);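 further: androgen-responsive LNCaP prostate cancer cells in charcoal-stripped serum medium; percent of cells past a gate set so DMSO wells show 10% shift; higher shift means more granular cells and more differentiation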
Conditions: 4 d, at 10 µM, hits give high values

SMILES | side scatter shift
CCOC(=O)N1CCC(NC(=O)Cc2cn(C)c3ccccc23)CC1 | 8%
CCOC(=O)N1CCN(C(=O)c2ccc(S(=O)(=O)c3ccc(C)cc3)c(NC(C)=O)c2)CC1 | 8%
O=C(CSC1=Nc2ccccc2C2=NC(c3ccccc3)C(=O)N12)NCC1CCCO1 (stereo unspecified) | 8%
OCc1nc(CO)n(Cc2ccccc2)n1 | 7%
CCC(C)(C)n1nnnc1C(c1ccccc1OC)N1CCSCC1 (stereo unspecified) | 10%
c1ccc(CCn2nnnc2CN2CCN(C3CCCC3)CC2)cc1 | 14%
O=C(Cn1c(=O)n(Cc2ccco2)c(=O)c2ccccc21)NCC1CCCO1 (stereo unspecified) | 3%
CC1=C(C(=O)OC2CCCCC2)C(c2cccnc2)n2ncnc2N1 (stereo unspecified) | 1%
O=C(CCN1C(=O)c2ccncc2C1=O)Nc1ccc2c(c1)OCCO2 | 13%
COc1cc2[nH]c(=O)n(CCC(=O)NC3CCN(Cc4ccccc4)CC3)c(=O)c2cc1OC | 2%
Nc1c(C(=O)NCc2ccccc2)nnn1Cc1cccc(Cl)c1 | 24%
CC(=O)N1CCc2cc(S(=O)(=O)Nc3ccccc3N3CCN(C)CC3)ccc21 | 15%
CC(=O)Nc1cc2ccc(OC(C)=O)cc2oc1=O | 10%
O=C1N=C(N2CCOCC2)CS1 | 16%
CCn1c(=O)cc(OCC(=O)NCCCN2CCN(c3cccc(Cl)c3)CC2)c2ccccc21 | 27%
Cc1ccc(-c2nc(CS(=O)CC(=O)NC3CCCC3)c(C)o2)cc1 (stereo unspecified) | 7%
CC1CCCC(C)N1CCCNC(=O)c1cc2c(=O)n(C)c3ccccc3c2n1C (stereo unspecified) | 9%
CCOC(=O)CSc1nc2c(c(=O)n(C)c(=O)n2C)n1Cc1ccccc1F | 11%
Cc1nc2nc(SCC(=O)NCc3ccco3)nn2c(C)c1Cc1ccccc1 | 4%
Cn1c(C(=O)NCCCN2CCN(c3cccc(Cl)c3)CC2)cc2c(=O)n(C)c3ccccc3c21 | 92% (active)
COC(=O)c1[nH]c2ccccc2c1NS(=O)(=O)c1ccc(OC)cc1OC | 10%
COc1ccc(OC)c(CN2C(=O)CCC2(C)C(=O)NC2CCCCCC2)c1 (stereo unspecified) | 11%
Cn1c(CNC(=O)C(C)(C)C)nc2ccccc21 | 3%
O=C(CN1C(=O)C2C3C=CC(C3)C2C1=O)NCC1COc2ccccc2O1 (stereo unspecified) | 9%

SMILES | side scatter shift
Nc1ccc(-n2nncc2-c2ccco2)cc1 | 2%
O=C1CSC(c2cccc(F)c2)N1c1ccccc1F (stereo unspecified) | 8%
O=C(c1ccco1)N1CCN(CC(=O)N(C2CCCCC2)C2CCS(=O)(=O)C2)CC1 (stereo unspecified) | 9%
Fc1ccc2nc(Nc3nc4c(s3)CCCC4)sc2c1 | 11%
O=c1cc(O)nc(SCc2ccccc2Cl)[nH]1 | 7%
Cc1ccc(S(=O)(=O)N2CCCC2CO)cc1 (stereo unspecified) | 16%
CCCC(=O)Nc1cccc(-c2cn3ccsc3n2)c1 | 3%
Fc1cc(F)c2nc(N3CCOCC3)sc2c1 | 5%
CCn1cc(C(=O)N2CCN(C3CCCCC3)CC2)c2cc(OC)c(OC)cc2c1=O | 7%
Cc1ccc(C)c(NC(=O)CSc2nnc(Cc3cccn3C)n2-c2ccc(F)cc2)c1 | 12%
O=C1NC(c2ccncc2)Nc2sc3c(c21)CCCC3 (stereo unspecified) | 3%
O=C(Nc1ccccc1C(F)(F)F)c1cc(-c2ccc(O)cc2)on1 | 5%
CC(=O)c1c(N)n(C)c(=O)n(C)c1=O | 0%
Cc1ccccc1N1CC(c2nc3ccccc3[nH]2)CC1=O (stereo unspecified) | 6%
CC(NC(=O)c1ccc(Cl)cc1)C(=O)N1CCCCC1 (stereo unspecified) | 5%
Cc1cc(C)nc(NC2=NCC(=O)N2c2ccc(Cl)cc2)n1 | 5%
CCCCn1c(=S)[nH]c2ncccc2c1=O | 3%
O=C(CSc1nc2ncccc2[nH]1)Nc1ccc2c(c1)OCCO2 | 3%
O=c1ccn(Cc2ccccc2Cl)cc1 | 3%
COc1ccc(CCNC(=O)c2ccc3c(c2)NC(=O)C(N2CCOCC2)S3)cc1OC (stereo unspecified) | 18%
O=C(Nc1cccnc1)c1noc2c1CCCCC2 | 12%
CC1=NCCN1S(=O)(=O)c1ccc(Br)c(C)c1 | 16%
NC(=O)CSC1=Nc2ccccc2C2=NC(CCC(=O)NCc3ccc(F)cc3)C(=O)N12 (stereo unspecified) | 0%
CCCCCCn1c(CN2CCCC(C)C2)nc2c1c(=O)n(C)c(=O)n2C (stereo unspecified) | 7%

SMILES | side scatter shift
CCN(CC)C(=O)c1sc(NC(=O)c2ccco2)c(C#N)c1C | 7%
OCCNCCCCOc1ccccc1F | 7%
Cc1ccc(S(=O)(=O)n2nc(OC(=O)C(C)(C)C)cc2N)cc1 | 6%
O=C(CC(Cc1ccccc1)C(=O)O)NCCc1ccc2c(c1)OCO2 (stereo unspecified) | 6%
COc1ccc(CCNC(=O)CSc2nnc(CNC(=O)c3cccs3)o2)cc1OC | 10%
CSCCC(NC(=O)C1CCC(C)CC1)C(=O)NCc1ccco1 (stereo unspecified) | 3%
COc1ccc2c(c1)CCc1c(C(=O)Nc3c(C)n(C)n(-c4ccccc4)c3=O)noc1-2 | 1%
CCOC(=O)c1ccc(NC(=O)Cn2nnc(-c3ccc(C)cc3)n2)cc1 | 12%
CCOC(=O)C1(c2ccccc2)NC(c2ccc(N(C)C)cc2)C2C(=O)N(C)C(=O)C21 (stereo unspecified) | 11%
Cc1cccc(N2C(=O)SC(N(CC(=O)O)c3cccc(C)c3)C2=O)c1 (stereo unspecified) | 5%
O=C(CCn1c(=S)[nH]c2ccccc2c1=O)NCCCN1CCCC1=O | 6%
COCCN1C(=O)c2oc3c(C)cc(C)cc3c(=O)c2C1c1cccc(O)c1 (stereo unspecified) | 3%
Cc1cccc(C2c3c(n(C)c(=O)n(C)c3=O)N=C3c4ccccc4C(=O)C32)c1 (stereo unspecified) | 36% (active)
COc1ccc(OC)c(CNC(=O)CCc2nc(-c3cccs3)no2)c1 | 12%
CCn1c(=O)cc(SCC(=O)NCc2ccc3c(c2)OCO3)c2ccccc21 | 20%
Cn1c(=O)cc(OCCCC(=O)N2CCN(c3ccccn3)CC2)c2ccccc21 | 2%
CN(Cc1ccccc1)C(=O)CCNC(=O)Cn1cnc2ccccc2c1=O | 6%
Cc1cc(C)nc(-n2nc(C)cc2NC(=O)c2ccc(Br)o2)n1 | 9%
COc1ccc2c(CC(=O)Nc3nnc(C4CC4)s3)coc2c1 | 7%
Cn1c(=O)c2c(nc(N3CCCCCC3)n2CC(=O)c2ccc(Br)cc2)n(C)c1=O | 21%
CCCCN(CC)CCCNC(=O)CS(=O)(=O)Cc1nc(-c2cccc(OC)c2)oc1C | 7%
COc1ccc(CC(=O)Nc2ccc(-c3nnc(-c4ccc(C)cc4)o3)cc2)cc1 | 37% (active)
Cc1ccc(NC(=O)c2nc[nH]c2C(=O)N2CCCCC2)c(C(=O)c2ccccc2)c1 | 14%
COCCN(CC(=O)Nc1ccccc1C)S(=O)(=O)c1ccc(S(=O)(=O)N2CCCC2)cc1 | 3%

SMILES | side scatter shift
COc1ccccc1C(=O)N1CCNC(=O)C1CC(=O)Nc1ccc(Cl)cc1 (stereo unspecified) | 7%
CCOC(=O)C1CCCN(C(=O)c2ccc(CS(=O)(=O)c3ccc(Br)cc3)o2)C1 (stereo unspecified) | 8%
CCCCc1nccn1CCn1ccnc1CCCC | 7%
CCOC(=O)C1CCCN(C(=O)Cn2ncc3c(=O)oc4ccc(C)cc4c32)C1 (stereo unspecified) | 5%
O=C(NC(=O)c1ccc(Cl)c(Cl)c1)OC1CCS(=O)(=O)C1 (stereo unspecified) | 6%
CCOC(=O)Cn1c(N)c(C(=O)OC)sc1=S | 0%
CCCOC(=O)c1[nH]c2c(c1C)C(=O)CC(c1cc(OC)c(OC)c(OC)c1)C2 (stereo unspecified) | 11%
COc1cccc(NS(=O)(=O)c2ccc3[nH]cc(C(=O)NCCCOC(C)C)c(=O)c3c2)c1 | 11%
O=C(CSc1nnc2ccccn12)c1ccccc1 | 3%
COc1ccc(N2C(=O)C3CCCN3C2c2cccs2)cc1 (stereo unspecified) | 9%
COc1cc(OC)cc(-c2nc3nc(C)c(CCC(=O)NCc4ccco4)c(C)n3n2)c1 | 5%
O=S(=O)(Nc1ccccn1)c1ccc(Oc2ccccc2)cc1 | 13%
CCc1nnc(NC(=O)CSc2nnc(Cc3ccccc3)n2-c2ccc(OC)cc2)s1 | 6%
O=C(c1ccco1)N1CCN(c2cccc(Cl)c2)CC1 | 16%
CC1Cc2nc(SCC(=O)Nc3ccccc3F)n(C)c(=O)c2S1 (stereo unspecified) | 7%
Cc1ccc(N2CCN(c3ccc(C)cc3)C2c2ccccn2)cc1 | 16%
CCOC(=O)c1ccc2[nH]c(C)c(CN3CCN(C)CC3)c(=O)c2c1 | 10%
Cc1ccc(-c2noc(-c3ccccc3C(=O)NCC3CCCO3)n2)cc1 (stereo unspecified) | 5%
CC1(C)CC(O)C(CCC(O)c2ccccc2)C(C)(C)N1 (stereo unspecified) | 5%
CCOC(=O)N1CCC(C(N)=O)CC1 | 12%
COc1ccc(NC(=O)C2CCCN(S(=O)(=O)c3cccc4cccnc34)C2)cc1 (stereo unspecified) | 6%
Cc1c2cn[nH]c(=O)c2c(C)n1Cc1ccc(F)cc1 | 2%
CC1(C)CC(=O)C=C(NCc2ccncc2)C1 | 6%
O=C(NCCc1ccc(Cl)cc1)C1CC(=O)N(C2CCCCC2)C1 (stereo unspecified) | 24%
